In paper PMC2807882, “Conservation of DNA-binding specificity and oligomerisation properties within the p53 family” one finds binding signal data, which are given here for seven sequences.

Test in all cases: fluorescence anisotropy competition titration; 25 mM sodium phosphate (purification buffer pH 7.2), 225 mM NaCl, 10% v/v glycerol, 5 mM DTT, 0.2 mg/mL BSA, 22 C; low values mean tight binding
What all share (settings): protein: recombinant; tags: N-terminal 6xHis-lipoyl-TEV tag, cleaved; chain copies: 4; dsDNA, one strand shown
A general note: In fluorescence polarisation assays a small probe gives low polarisation when free and higher when bound to something large.

Experiment [1] deals with T1, Dmp53 (Drosophila melanogaster, UniProt Q9N6D8 1-385).
T1 sequence: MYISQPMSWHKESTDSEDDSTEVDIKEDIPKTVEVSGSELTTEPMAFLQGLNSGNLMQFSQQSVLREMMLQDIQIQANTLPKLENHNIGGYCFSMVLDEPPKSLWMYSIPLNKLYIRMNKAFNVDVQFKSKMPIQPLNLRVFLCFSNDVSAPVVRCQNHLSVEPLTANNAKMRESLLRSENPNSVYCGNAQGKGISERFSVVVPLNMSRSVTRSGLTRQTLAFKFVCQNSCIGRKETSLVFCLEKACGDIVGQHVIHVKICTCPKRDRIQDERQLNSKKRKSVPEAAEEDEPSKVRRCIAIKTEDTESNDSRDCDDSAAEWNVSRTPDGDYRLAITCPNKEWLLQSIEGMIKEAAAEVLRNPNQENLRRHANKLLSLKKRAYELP

Experiment [2] concerns the target T2, Drp53 (Danio rerio, UniProt P79734 1-373).
T2 sequence: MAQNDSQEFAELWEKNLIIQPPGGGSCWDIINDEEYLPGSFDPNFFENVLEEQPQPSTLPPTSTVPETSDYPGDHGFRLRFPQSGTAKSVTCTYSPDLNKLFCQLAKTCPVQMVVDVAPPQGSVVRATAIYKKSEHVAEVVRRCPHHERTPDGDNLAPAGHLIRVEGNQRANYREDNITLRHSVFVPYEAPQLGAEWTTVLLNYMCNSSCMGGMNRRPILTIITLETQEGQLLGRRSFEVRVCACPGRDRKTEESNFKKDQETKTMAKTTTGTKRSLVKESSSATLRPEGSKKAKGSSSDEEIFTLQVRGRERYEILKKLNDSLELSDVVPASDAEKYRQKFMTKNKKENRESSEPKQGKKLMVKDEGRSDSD

In experiment [3] the target is Hsp53 (Homo sapiens, UniProt P04637 1-393).
Experiment [4] has as its target Xlp53 (Xenopus laevis, UniProt Q7T1D0 1-362).
Experiment [5] concerns the target T3, ΔNp63α (Homo sapiens, UniProt Q9H3D4-2 1-586).
T3 sequence: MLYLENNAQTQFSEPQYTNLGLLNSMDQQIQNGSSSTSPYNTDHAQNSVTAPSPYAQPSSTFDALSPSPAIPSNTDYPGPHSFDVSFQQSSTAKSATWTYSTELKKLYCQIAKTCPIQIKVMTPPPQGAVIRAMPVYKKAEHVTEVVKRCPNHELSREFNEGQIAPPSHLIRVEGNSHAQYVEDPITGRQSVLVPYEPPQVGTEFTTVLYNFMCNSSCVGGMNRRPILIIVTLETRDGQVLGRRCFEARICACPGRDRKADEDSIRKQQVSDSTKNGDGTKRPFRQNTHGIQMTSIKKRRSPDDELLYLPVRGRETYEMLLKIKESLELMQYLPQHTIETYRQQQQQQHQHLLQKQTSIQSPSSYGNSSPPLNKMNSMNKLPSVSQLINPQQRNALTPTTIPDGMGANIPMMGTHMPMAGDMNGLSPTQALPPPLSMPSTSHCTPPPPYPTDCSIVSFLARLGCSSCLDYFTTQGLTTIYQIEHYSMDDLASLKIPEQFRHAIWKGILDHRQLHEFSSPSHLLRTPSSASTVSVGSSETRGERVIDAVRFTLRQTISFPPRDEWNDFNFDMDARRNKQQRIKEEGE

Experiment [6] concerns the target T4, ΔNp63β (Homo sapiens, UniProt Q9H3D4-4 1-461).
T4 sequence: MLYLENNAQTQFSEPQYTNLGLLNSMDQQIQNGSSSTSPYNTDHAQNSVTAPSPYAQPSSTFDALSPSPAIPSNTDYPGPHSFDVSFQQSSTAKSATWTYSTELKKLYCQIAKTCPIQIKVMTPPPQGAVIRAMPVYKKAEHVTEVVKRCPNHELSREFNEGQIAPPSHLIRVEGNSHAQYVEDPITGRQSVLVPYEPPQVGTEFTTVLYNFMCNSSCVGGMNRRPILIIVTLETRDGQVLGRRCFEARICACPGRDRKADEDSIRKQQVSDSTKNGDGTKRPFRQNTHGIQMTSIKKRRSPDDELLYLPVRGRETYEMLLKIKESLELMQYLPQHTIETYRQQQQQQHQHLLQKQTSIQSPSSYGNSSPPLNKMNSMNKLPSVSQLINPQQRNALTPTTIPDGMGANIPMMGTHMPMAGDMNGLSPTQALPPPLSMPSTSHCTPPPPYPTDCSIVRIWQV

Experiment [7] concerns the target T5, ΔNp63γ (Homo sapiens, UniProt Q9H3D4-6 1-393).
T5 sequence: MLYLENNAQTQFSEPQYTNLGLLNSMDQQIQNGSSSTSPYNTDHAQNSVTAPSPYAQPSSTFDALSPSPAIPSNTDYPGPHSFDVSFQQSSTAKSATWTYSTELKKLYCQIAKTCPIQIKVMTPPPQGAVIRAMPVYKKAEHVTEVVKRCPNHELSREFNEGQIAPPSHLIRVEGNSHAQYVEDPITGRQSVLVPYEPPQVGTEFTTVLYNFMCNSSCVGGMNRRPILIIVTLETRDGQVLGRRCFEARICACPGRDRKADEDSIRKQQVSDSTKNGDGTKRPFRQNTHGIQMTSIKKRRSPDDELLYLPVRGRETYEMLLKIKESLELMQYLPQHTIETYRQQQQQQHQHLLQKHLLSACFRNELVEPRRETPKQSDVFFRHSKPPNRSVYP

Experiment [8] addresses T6, ΔNp73β (Homo sapiens, UniProt O15350-9 1-450).
T6 sequence: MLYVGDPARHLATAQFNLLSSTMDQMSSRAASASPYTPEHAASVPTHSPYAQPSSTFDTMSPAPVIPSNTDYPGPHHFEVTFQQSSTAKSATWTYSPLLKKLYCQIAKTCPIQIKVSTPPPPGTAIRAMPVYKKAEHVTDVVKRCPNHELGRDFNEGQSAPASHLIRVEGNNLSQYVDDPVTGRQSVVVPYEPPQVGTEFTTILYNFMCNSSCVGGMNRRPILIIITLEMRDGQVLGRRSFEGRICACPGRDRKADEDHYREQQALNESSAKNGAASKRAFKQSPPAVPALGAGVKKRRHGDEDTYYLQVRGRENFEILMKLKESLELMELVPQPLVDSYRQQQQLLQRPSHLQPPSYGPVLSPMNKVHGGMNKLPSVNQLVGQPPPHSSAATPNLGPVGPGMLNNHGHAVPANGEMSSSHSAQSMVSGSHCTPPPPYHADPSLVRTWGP

The target in experiment [9] is Mmp53 (Mus musculus, UniProt P02340 1-390).
The target of experiment [10] is T7, p73CT (Homo sapiens, UniProt O15350 104-383).
T7 sequence: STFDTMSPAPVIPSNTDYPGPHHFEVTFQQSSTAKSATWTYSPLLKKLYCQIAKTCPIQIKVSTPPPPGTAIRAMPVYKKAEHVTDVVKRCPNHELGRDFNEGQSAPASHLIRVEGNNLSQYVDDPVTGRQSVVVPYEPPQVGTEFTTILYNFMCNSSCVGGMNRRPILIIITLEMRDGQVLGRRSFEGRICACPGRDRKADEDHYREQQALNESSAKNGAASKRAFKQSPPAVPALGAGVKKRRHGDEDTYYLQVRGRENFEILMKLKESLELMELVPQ

Mmp53, sequence (P02340 whole entry): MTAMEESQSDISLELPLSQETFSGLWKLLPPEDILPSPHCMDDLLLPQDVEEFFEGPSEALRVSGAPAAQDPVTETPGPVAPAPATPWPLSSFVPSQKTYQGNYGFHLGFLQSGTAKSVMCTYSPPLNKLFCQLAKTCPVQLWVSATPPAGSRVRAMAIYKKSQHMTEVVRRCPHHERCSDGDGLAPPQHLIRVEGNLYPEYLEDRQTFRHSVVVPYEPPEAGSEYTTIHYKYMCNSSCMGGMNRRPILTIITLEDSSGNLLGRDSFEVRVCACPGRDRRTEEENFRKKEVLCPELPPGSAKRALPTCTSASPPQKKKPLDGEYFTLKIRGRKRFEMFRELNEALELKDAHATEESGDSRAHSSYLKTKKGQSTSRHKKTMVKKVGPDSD
Xlp53, sequence (Q7T1D0 entry or part of it): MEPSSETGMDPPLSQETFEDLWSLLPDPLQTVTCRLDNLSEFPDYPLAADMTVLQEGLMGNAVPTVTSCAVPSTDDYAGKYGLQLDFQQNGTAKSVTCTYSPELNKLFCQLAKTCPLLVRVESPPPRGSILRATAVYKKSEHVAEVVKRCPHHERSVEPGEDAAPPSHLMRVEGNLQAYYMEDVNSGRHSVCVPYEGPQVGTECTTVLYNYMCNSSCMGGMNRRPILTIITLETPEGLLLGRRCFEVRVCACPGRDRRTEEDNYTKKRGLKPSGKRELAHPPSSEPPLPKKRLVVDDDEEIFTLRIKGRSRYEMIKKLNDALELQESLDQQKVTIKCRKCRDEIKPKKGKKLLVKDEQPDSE
Hsp53, sequence (P04637 whole entry): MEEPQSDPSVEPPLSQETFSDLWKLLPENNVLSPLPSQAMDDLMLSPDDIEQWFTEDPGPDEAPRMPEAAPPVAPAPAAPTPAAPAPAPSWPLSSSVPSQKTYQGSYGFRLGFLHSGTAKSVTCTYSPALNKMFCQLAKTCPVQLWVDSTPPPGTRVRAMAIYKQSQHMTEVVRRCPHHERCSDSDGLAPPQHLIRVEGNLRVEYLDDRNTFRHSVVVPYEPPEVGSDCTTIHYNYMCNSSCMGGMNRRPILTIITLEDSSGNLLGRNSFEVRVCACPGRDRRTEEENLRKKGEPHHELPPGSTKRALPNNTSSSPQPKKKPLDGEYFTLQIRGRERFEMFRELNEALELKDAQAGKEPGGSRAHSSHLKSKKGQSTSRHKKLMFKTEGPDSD

With CGCAGACATGTCCGGACATGTCCCGC, the binding signal was 0.03 delta log10 Kd in experiment [1]; 0.01 delta log10 Kd in [2]; 0.01 delta log10 Kd in experiment [3]; 0 delta log10 Kd in experiment [4]; 0 delta log10 Kd in experiment [5]; 0.03 delta log10 Kd in experiment [6]. In addition, the binding signal came to 0.04 delta log10 Kd in experiment [7], 0.01 delta log10 Kd in experiment [8], 0.05 delta log10 Kd in experiment [9] and 0.02 delta log10 Kd in experiment [10].

Turning to CGCGGACATGTGCGGACATGTCCCGC, the binding signal in experiment [1] was 0.23 delta log10 Kd; in experiment [2], 0.54 delta log10 Kd; in experiment [3] it was 0.49 delta log10 Kd; in experiment [4], 0.57 delta log10 Kd; in experiment [5] it was 0.3 delta log10 Kd; in experiment [6], 0.46 delta log10 Kd. In addition, the binding signal in experiment [7] came out at 0.49 delta log10 Kd; in experiment [8] it was 0.65 delta log10 Kd; in [9] it was 0.36 delta log10 Kd; in experiment [10] it was 0.53 delta log10 Kd.

Take CGCGGACAAGTCCGGACATGTCCCGC: the binding signal in experiment [1] was 0.22 delta log10 Kd; in [2], 0.35 delta log10 Kd; in experiment [3], 0.16 delta log10 Kd; in experiment [4], 0.18 delta log10 Kd; in experiment [5] it was 0.02 delta log10 Kd; in [6] it was 0.15 delta log10 Kd. In addition, the binding signal in [7] turned out to be 0.19 delta log10 Kd; in experiment [8] it was 0.12 delta log10 Kd; in experiment [9], 0.27 delta log10 Kd; in experiment [10] it was 0.19 delta log10 Kd.

Turning to CGCGGAGATGTCCGGACATGTCCCGC, the binding signal in experiment [1] worked out at 1.2 delta log10 Kd; in [2], 0.95 delta log10 Kd; in [3], 0.74 delta log10 Kd; in experiment [4] it was 1.07 delta log10 Kd; in experiment [5], 0.84 delta log10 Kd; in experiment [6], 1.29 delta log10 Kd. Moreover, the binding signal in experiment [7] was 1.19 delta log10 Kd; in experiment [8], 1.32 delta log10 Kd; in [9] it was 0.4 delta log10 Kd; in experiment [10], 1.18 delta log10 Kd.

On to CGCGGATATGTCCGGACATGTCCCGC, for which the binding signal in experiment [1] is 1.01 delta log10 Kd; in experiment [2], 0.58 delta log10 Kd; in experiment [3] it was 0.56 delta log10 Kd; in [4], 0.62 delta log10 Kd; in experiment [5], 0.68 delta log10 Kd; in experiment [6], 0.85 delta log10 Kd. Besides, the binding signal in experiment [7] is 0.97 delta log10 Kd; in experiment [8] it was 1.04 delta log10 Kd; in [9], 0.34 delta log10 Kd; in experiment [10], 1.06 delta log10 Kd.

Consider CGCGTACATGTCCGGACATGTCCCGC, for which the binding signal in [1] was determined as 0.12 delta log10 Kd; in experiment [2], 0.21 delta log10 Kd; in experiment [3], 0.21 delta log10 Kd; in experiment [4] it was 0.13 delta log10 Kd; in [5], 0.08 delta log10 Kd; in experiment [6], 0.23 delta log10 Kd. Also, the binding signal was found to be 0.21 delta log10 Kd in experiment [7], 0.24 delta log10 Kd in experiment [8], 0.19 delta log10 Kd in [9] and 0.24 delta log10 Kd in experiment [10].

On to CGCGGACATGTCGGGACATGTCCCGC, for which the binding signal turned out to be 0.02 delta log10 Kd in [1]; 0.19 delta log10 Kd in experiment [2]; 0.27 delta log10 Kd in experiment [3]; 0.22 delta log10 Kd in experiment [4]; 0.11 delta log10 Kd in [5]; 0.11 delta log10 Kd in experiment [6]. Also, the binding signal in experiment [7] amounted to 0.1 delta log10 Kd; in experiment [8] it was 0.17 delta log10 Kd; in experiment [9], 0.24 delta log10 Kd; in [10], 0.17 delta log10 Kd.
